Compounds without any hit were thinned out: in the full panel of roughly 79,000, 15% have a hit. Unmarked numbers belong to inactive results. The source made the active and inactive calls. Cut-off read from the data, not from the text of the source: active = growth inhibition above about 70%; inactive = the rest.
Test: NCI Yeast Anticancer Drug Screen. Data for the rad52 strain (AID 147);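 note: 0% = growth of vehicle-treated control cultures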
Conditions: S. cerevisiae rad52 mutant growth inhibition, hits give high values
Protocol: Growth inhibition of yeast strains with defined genetic alterations is measured as a screen for potential anti-cancer activity. Selected strains with alterations in DNA damage repair or cell cycle control were exposed to compounds and growth inhibition was measured relative to vehicle treated controls. The strain used in this assay is rad52

Row | SMILES | growth inhibition (at 1.2 µM) | growth inhibition (at 3.7 µM) | growth inhibition (at 11.0 µM) | growth inhibition (at 33.0 µM) | growth inhibition (at 100.0 µM)
1 | CCOC(=O)C1=C(C)NC(C)=C(C(=O)OCC)C1c1ccc(Cl)cc1 | -13% | 6% | 92% (active) | 78% (active) | 92% (active)
2 | Cc1ccc(S(=O)(=O)N/N=C/c2c(O)ccc3ccccc23)cc1 | -8% | 9% | 81% (active) | 83% (active) | 79% (active)
3 | O=C(N/N=C/c1ccc2c(c1)CCC2)c1ccccc1[N+](=O)[O-] | -18% | -15% | -3% | -1% | 95% (active)
4 | Cc1ccc2nc(N/N=C/c3ccc(C)s3)cc(C)c2c1 | -26% | -40% | -47% | 98% (active) | 98% (active)
5 | CCOC(=O)C1=C(C)NC(C)=C(C(=O)OCC)C1c1cccc([N+](=O)[O-])c1 | -90% | -81% | -35% | 17% | 73% (active)
6 | CN(C)/N=N/c1nc[nH]c1C(N)=O | -2% | 1% | 8% | 31% | 95% (active)
7 | O=c1[nH]cc(F)c(=O)[nH]1 | 2% | 14% | 39% | 71% (active) | 88% (active)
8 | COc1ccc(CCN2C(=O)C=CC2=O)cc1OC | 13% | 37% | 79% (active) | 99% (active) | 99% (active)

From PubChem BioAssay (NCI)
